Here are results for eight compounds from PubChem BioAssay (NCI).

Compounds without any hit were thinned out: in the full panel of roughly 83,000, 20% have a hit.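 Cell lines were cultured in 96-well plates, exposed to a single compound concentration, and assessed for percent growth 48 hours later.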 Values without a mark were called inactive. Calls of active or inactive are those of the source. Rule for the calls: active = growth percent below 10; inactive = the rest.

Among the test systems are DU-145 prostate; K-562 leukemia; MALME-3M melanoma; MDA-MB-231 breast; RXF 393 renal; SF-268 CNS; SF-295 CNS; SF-539 CNS; UACC-257 melanoma; M14 melanoma; HCT-15 colon; HT29 colon; SNB-75 CNS; SNB-19 CNS; U251 CNS; PC-3 prostate; SK-MEL-5 melanoma; LOX IMVI melanoma; SK-MEL-28 melanoma; UACC-62 melanoma.
Common to all, as to test: NCI-60 one-dose screen, 48 h (100 = growth as untreated, 0 = no growth, -100 = all killed)
Holding throughout (settings): 10 µM unless noted

As to `COc1ccc(-c2nc3c(ncc4ccc(=O)[nH]c43)s2)cc1`, the growth in the experiment with DU-145 prostate was 67.7%; in the experiment with K-562 leukemia, 93.3%; with MALME-3M melanoma, 93.9%; with MDA-MB-231 breast, 81.5%; with RXF 393 renal, 88.5%; in the experiment on SF-268 CNS, 76.6%. Besides, the growth in the experiment with SF-295 CNS was 88.1%; in the experiment with SF-539 CNS, 84%; in the experiment on UACC-257 melanoma, 118%; in the experiment with M14 melanoma, 74.7%; in the experiment on HCT-15 colon, 73.6%; in the experiment with HT29 colon, 81.1%. Moreover, the growth is 102% in the experiment with SNB-75 CNS; 105% with SNB-19 CNS; 81.6% in the experiment on U251 CNS; 83.4% in the experiment with PC-3 prostate; 74.3% in the experiment with SK-MEL-5 melanoma; 52% with LOX IMVI melanoma. In the experiment on SK-MEL-28 melanoma, the growth is 87.6%.
On to `CN1CCN(c2cc(Nc3cc(C4CC4)[nH]n3)nc(Nc3ccc(CC(=O)NCc4cccc(F)c4)cc3)n2)CC1`, for which the growth is 41.7% with DU-145 prostate; 20.7% in the experiment with K-562 leukemia; 34.7% in the experiment with MALME-3M melanoma; 14.4% in the experiment on MDA-MB-231 breast; -56.5% (active) with RXF 393 renal; 30.2% with SF-268 CNS. In addition, the growth in the experiment with SF-295 CNS is 49.4%; in the experiment on SF-539 CNS it was -22.9% (active); with UACC-257 melanoma, 40.9%; in the experiment with M14 melanoma, 23.7%; in the experiment on HCT-15 colon, 56.5%; in the experiment on HT29 colon, 8.1% (active). The growth in the experiment with SNB-75 CNS was -56% (active); with SNB-19 CNS, 40%; in the experiment with U251 CNS it was 26%; with SK-MEL-5 melanoma, 68.6%; with UACC-62 melanoma, 32.7%; in the experiment with SK-MEL-28 melanoma it was 25.8%.
As for `COC(=O)CC[C@@H]1O[C@@H](c2cccc(C(F)(F)F)c2)[C@@H](O)[C@H]1O`, the growth is 103% with DU-145 prostate; 112% in the experiment with K-562 leukemia; 99.1% in the experiment with MALME-3M melanoma; 108% in the experiment with MDA-MB-231 breast; 95.3% with RXF 393 renal; 101% with SF-268 CNS. For the same compound, the growth was 104% in the experiment on SF-295 CNS; 97.2% in the experiment on SF-539 CNS; 106% in the experiment with UACC-257 melanoma; 102% in the experiment on M14 melanoma; 101% with HCT-15 colon; 97.8% in the experiment on HT29 colon. Moreover, the growth was 92.5% in the experiment with SNB-75 CNS; 107% in the experiment with SNB-19 CNS; 102% in the experiment with U251 CNS; 98% in the experiment on SK-MEL-5 melanoma; 104% in the experiment with UACC-62 melanoma; 97.4% in the experiment on LOX IMVI melanoma. For the same compound, the growth with SK-MEL-28 melanoma is 105%.
For `NC(N)=NCCCCCNc1noc(Cc2c[nH]c3cc(Br)ccc23)n1`, the growth in the experiment on DU-145 prostate is 92.8%; in the experiment with K-562 leukemia, 86.4%; in the experiment on MALME-3M melanoma, 47.8%; in the experiment with MDA-MB-231 breast, 69.4%; with RXF 393 renal, 78.3%; in the experiment with SF-268 CNS it was 33.3%. Also, the growth in the experiment on SF-295 CNS is 80.2%; with SF-539 CNS, 71.8%; in the experiment with UACC-257 melanoma it was 65.7%; with M14 melanoma, 73.6%; with HCT-15 colon, 102%; in the experiment with HT29 colon, 73.7%. Also, the growth is 37.6% in the experiment on SNB-75 CNS; 37.5% in the experiment with SNB-19 CNS; 21.6% in the experiment on U251 CNS; 68.1% with SK-MEL-5 melanoma; 56.1% in the experiment with UACC-62 melanoma; 70.5% with LOX IMVI melanoma. For the same compound, in the experiment with SK-MEL-28 melanoma, the growth is 86.9%.
As for `COc1cc2ncnc(Nc3ccc(F)c(Cl)c3)c2cc1OCC(=O)N1CCN(c2ccccc2)CC1`, the growth in the experiment with DU-145 prostate is 62.9%; in the experiment with K-562 leukemia, 85.2%; in the experiment with MALME-3M melanoma it was 96.3%; in the experiment with MDA-MB-231 breast, 90.5%; in the experiment with RXF 393 renal, 81.2%; in the experiment with SF-268 CNS it was 82.6%. Also, the growth in the experiment with SF-295 CNS was 93.4%; with SF-539 CNS, 104%; in the experiment with UACC-257 melanoma, 107%; in the experiment on M14 melanoma, 99.4%; in the experiment on HCT-15 colon it was 90.7%; in the experiment with HT29 colon it was 90.4%. Further, the growth in the experiment on SNB-75 CNS was 83.7%; in the experiment with SNB-19 CNS, 85.9%; with U251 CNS it was 98.9%; in the experiment with SK-MEL-5 melanoma, 95%; with UACC-62 melanoma it was 92.8%; in the experiment on LOX IMVI melanoma, 93.7%. Also, in the experiment on SK-MEL-28 melanoma, the growth was 113%.
For `COc1c(C(=O)Nc2ccc(C)c(Br)c2)ccc2ccccc12`, the growth with DU-145 prostate was 96.8%; in the experiment on K-562 leukemia it was 41.9%; in the experiment with MALME-3M melanoma, 84.4%; in the experiment on MDA-MB-231 breast, 104%; in the experiment on RXF 393 renal it was 81.1%; in the experiment with SF-268 CNS, 96.5%. The growth with SF-295 CNS is 90.6%; in the experiment on SF-539 CNS, 92.2%; in the experiment with UACC-257 melanoma, 98.3%; with M14 melanoma, 81.1%; in the experiment on HCT-15 colon it was 61.2%; in the experiment on HT29 colon it was 78.5%. Further, the growth with SNB-75 CNS was 88.4%; with SNB-19 CNS it was 95.3%; in the experiment on U251 CNS it was 96.2%; in the experiment with SK-MEL-5 melanoma, 98.3%; in the experiment on UACC-62 melanoma, 71.6%; with LOX IMVI melanoma, 95.1%. The growth in the experiment on SK-MEL-28 melanoma was 93.3%.
Turning to `Cc1cc(C(=O)O)c(C)n1-c1cccc(C(=O)O)c1`, the growth with DU-145 prostate was 16.9%; with K-562 leukemia, 63.3%; in the experiment on MALME-3M melanoma it was 113%; with MDA-MB-231 breast it was 96.8%; in the experiment on RXF 393 renal it was 61.8%; in the experiment on SF-268 CNS it was 84.5%. Besides, the growth with SF-295 CNS was 61.3%; in the experiment with SF-539 CNS, 102%; in the experiment on UACC-257 melanoma, 70.1%; in the experiment on M14 melanoma it was 90.9%; in the experiment on HCT-15 colon, 9.52% (active); in the experiment with HT29 colon, 28.4%. For the same compound, the growth with SNB-75 CNS was 121%; in the experiment on SNB-19 CNS, 87%; in the experiment on U251 CNS, 64.2%; in the experiment on SK-MEL-5 melanoma, 95.8%; in the experiment with UACC-62 melanoma, 85.1%; with LOX IMVI melanoma, 65%. In the experiment with SK-MEL-28 melanoma, the growth was 102%.
In the case of `C=CC[Se]C(=O)Cc1c(C)n(C(=O)c2ccc(Cl)cc2)c2ccc(OC)cc12`, the growth with DU-145 prostate was -35.6% (active); in the experiment on K-562 leukemia it was 25.9%; in the experiment on MALME-3M melanoma, -23.4% (active); in the experiment with MDA-MB-231 breast, -56% (active); in the experiment with RXF 393 renal it was -57.5% (active); in the experiment on SF-268 CNS, 15.3%. The growth in the experiment with SF-295 CNS is -28.8% (active); in the experiment on SF-539 CNS, -89.5% (active); with UACC-257 melanoma it was -34.8% (active); in the experiment on M14 melanoma, -35.4% (active); in the experiment on HCT-15 colon, 6.96% (active); with HT29 colon, 9.35% (active). The growth in the experiment with SNB-75 CNS is -68.6% (active); in the experiment on SNB-19 CNS, -46% (active); in the experiment on U251 CNS it was -58.7% (active); with SK-MEL-5 melanoma, -69.7% (active); with UACC-62 melanoma, -66.1% (active); in the experiment with LOX IMVI melanoma, 7.91% (active). Also, in the experiment with SK-MEL-28 melanoma, the growth was -16% (active).
